Test [1] concerns the target T1, Ephrin type-B receptor 1 (Homo sapiens) (UniProt P54762).
T1 sequence (whole entry): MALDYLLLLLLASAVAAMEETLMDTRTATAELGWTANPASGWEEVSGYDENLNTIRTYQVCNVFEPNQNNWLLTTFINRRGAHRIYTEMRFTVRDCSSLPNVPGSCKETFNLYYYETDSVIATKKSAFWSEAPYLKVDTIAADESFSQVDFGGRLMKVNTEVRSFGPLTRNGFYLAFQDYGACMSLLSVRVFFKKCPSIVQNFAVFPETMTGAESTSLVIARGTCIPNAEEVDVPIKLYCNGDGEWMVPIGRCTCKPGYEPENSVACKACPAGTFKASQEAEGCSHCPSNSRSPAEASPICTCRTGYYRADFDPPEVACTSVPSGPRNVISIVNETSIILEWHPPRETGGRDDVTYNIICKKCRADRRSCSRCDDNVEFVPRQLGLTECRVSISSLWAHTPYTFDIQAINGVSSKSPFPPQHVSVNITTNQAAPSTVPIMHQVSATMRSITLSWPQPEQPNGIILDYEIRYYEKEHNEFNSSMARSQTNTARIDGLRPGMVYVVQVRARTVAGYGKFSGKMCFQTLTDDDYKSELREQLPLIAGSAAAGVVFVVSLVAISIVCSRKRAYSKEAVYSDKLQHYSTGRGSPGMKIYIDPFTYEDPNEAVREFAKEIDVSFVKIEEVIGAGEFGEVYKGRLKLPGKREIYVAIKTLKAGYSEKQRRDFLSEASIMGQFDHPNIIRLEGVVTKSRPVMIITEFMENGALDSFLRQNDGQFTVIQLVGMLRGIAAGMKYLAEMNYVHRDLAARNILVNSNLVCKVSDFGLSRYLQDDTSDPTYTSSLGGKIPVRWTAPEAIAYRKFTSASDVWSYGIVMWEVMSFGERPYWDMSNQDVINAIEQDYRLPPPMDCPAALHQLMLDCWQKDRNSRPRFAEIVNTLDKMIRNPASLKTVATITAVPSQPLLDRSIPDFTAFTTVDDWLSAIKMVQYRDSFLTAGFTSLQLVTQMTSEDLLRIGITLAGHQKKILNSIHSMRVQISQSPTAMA
To be noted: at 10 µM.

Test [2] concerns the target T2, Ephrin type-B receptor 2 (Homo sapiens) (UniProt P29323).
T2 sequence (whole entry): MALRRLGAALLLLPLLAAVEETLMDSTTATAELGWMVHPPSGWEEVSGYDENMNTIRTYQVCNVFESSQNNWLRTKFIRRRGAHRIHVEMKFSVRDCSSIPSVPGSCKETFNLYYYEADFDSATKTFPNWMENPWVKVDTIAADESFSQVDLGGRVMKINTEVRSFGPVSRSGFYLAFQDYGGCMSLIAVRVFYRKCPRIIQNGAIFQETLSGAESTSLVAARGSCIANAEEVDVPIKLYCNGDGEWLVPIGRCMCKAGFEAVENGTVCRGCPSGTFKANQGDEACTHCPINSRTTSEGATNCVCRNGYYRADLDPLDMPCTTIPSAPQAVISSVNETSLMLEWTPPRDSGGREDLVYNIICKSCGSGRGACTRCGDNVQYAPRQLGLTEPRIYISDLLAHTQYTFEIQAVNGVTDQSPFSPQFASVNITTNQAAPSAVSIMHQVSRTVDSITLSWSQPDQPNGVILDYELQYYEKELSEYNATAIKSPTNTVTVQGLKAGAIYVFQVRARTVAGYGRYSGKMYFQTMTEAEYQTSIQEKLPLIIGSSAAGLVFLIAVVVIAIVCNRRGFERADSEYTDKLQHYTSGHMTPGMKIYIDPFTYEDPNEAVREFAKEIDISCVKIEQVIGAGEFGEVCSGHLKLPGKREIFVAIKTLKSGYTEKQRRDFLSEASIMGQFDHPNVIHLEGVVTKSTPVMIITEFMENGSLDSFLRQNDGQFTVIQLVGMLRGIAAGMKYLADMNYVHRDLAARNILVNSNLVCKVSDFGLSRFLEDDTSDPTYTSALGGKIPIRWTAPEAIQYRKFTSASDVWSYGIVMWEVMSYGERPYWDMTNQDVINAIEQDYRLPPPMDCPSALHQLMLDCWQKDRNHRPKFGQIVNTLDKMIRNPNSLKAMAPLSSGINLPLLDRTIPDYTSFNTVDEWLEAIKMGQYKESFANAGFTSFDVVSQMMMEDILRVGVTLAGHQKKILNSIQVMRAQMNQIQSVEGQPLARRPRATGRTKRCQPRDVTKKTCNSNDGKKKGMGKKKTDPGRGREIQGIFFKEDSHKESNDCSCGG
Conditions: at 1 µM; call rule not given here.

Test [3] addresses T2, Ephrin type-B receptor 2 (Homo sapiens). To be noted: at 10 µM.
Test [4] concerns the target T3, Ephrin type-B receptor 3 (Homo sapiens) (UniProt P54753).
T3 sequence (whole entry): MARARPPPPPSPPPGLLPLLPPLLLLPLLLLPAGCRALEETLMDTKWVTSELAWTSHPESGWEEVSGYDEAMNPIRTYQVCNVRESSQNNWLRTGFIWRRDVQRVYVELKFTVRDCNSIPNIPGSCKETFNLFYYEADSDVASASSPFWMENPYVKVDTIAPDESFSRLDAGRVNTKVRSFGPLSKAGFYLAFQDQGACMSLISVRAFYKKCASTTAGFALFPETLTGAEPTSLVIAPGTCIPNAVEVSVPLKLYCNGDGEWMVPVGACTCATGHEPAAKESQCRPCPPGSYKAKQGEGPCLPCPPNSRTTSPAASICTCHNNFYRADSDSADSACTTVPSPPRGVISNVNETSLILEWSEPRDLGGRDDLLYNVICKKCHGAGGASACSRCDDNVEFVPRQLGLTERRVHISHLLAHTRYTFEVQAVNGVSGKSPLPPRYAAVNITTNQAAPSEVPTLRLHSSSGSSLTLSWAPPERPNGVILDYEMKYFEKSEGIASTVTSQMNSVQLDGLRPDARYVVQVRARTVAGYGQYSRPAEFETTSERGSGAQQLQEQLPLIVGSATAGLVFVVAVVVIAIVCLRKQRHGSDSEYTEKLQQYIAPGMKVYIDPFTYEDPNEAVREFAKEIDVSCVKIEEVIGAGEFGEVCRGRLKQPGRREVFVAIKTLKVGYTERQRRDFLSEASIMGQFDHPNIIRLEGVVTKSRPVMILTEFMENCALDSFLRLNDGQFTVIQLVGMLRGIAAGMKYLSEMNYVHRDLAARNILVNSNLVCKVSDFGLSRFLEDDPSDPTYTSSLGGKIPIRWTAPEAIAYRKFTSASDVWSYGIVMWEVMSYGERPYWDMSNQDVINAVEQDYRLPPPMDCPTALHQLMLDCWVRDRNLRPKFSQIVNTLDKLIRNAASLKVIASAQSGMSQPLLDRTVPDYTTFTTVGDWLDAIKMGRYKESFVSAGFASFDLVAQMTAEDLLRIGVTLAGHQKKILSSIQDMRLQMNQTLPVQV
To be noted: at 1 µM.

Test [5] concerns the target T3, Ephrin type-B receptor 3 (Homo sapiens). To be noted: at 10 µM.
Test [6] deals with T4, Ephrin type-B receptor 4 (Homo sapiens) (UniProt P54760).
T4 sequence (whole entry): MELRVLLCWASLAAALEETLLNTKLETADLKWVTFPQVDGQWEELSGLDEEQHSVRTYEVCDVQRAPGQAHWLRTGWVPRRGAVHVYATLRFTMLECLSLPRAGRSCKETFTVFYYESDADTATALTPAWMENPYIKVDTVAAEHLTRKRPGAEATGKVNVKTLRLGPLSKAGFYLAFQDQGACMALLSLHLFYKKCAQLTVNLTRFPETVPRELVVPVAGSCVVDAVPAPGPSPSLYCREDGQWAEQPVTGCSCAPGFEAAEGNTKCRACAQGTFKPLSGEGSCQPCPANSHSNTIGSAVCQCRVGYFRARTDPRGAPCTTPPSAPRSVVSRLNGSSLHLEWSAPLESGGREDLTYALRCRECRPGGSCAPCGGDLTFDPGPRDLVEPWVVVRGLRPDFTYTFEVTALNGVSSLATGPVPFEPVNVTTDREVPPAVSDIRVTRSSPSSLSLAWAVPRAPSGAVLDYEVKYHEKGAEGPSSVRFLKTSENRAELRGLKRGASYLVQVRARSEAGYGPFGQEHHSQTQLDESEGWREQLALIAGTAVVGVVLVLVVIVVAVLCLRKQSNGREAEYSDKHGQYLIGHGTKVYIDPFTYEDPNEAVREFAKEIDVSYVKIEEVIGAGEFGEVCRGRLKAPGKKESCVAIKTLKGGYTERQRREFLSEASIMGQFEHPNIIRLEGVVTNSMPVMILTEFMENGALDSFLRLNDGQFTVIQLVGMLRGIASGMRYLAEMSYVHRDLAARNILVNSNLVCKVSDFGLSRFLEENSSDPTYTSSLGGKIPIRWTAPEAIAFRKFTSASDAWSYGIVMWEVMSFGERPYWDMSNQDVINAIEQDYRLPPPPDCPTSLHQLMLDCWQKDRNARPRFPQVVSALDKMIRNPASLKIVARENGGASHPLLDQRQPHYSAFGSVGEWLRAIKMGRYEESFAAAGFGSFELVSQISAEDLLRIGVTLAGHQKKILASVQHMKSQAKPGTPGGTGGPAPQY
Conditions: at 10 µM.

The target of test [7] is Receptor tyrosine-protein kinase erbB-4 (Homo sapiens) (UniProt Q15303). To be noted: at 1 µM.
Test [8] shares this target. To be noted: at 10 µM.
Test [9] deals with T4, Ephrin type-B receptor 4 (Homo sapiens). Conditions: at 1 µM.
For test [10], the target named is Focal adhesion kinase 1 (Homo sapiens) (UniProt Q05397). Conditions: at 1 µM.

Molecules are shown by their SMILES.

Receptor tyrosine-protein kinase erbB-4 (Homo sapiens), sequence (Q15303 whole entry): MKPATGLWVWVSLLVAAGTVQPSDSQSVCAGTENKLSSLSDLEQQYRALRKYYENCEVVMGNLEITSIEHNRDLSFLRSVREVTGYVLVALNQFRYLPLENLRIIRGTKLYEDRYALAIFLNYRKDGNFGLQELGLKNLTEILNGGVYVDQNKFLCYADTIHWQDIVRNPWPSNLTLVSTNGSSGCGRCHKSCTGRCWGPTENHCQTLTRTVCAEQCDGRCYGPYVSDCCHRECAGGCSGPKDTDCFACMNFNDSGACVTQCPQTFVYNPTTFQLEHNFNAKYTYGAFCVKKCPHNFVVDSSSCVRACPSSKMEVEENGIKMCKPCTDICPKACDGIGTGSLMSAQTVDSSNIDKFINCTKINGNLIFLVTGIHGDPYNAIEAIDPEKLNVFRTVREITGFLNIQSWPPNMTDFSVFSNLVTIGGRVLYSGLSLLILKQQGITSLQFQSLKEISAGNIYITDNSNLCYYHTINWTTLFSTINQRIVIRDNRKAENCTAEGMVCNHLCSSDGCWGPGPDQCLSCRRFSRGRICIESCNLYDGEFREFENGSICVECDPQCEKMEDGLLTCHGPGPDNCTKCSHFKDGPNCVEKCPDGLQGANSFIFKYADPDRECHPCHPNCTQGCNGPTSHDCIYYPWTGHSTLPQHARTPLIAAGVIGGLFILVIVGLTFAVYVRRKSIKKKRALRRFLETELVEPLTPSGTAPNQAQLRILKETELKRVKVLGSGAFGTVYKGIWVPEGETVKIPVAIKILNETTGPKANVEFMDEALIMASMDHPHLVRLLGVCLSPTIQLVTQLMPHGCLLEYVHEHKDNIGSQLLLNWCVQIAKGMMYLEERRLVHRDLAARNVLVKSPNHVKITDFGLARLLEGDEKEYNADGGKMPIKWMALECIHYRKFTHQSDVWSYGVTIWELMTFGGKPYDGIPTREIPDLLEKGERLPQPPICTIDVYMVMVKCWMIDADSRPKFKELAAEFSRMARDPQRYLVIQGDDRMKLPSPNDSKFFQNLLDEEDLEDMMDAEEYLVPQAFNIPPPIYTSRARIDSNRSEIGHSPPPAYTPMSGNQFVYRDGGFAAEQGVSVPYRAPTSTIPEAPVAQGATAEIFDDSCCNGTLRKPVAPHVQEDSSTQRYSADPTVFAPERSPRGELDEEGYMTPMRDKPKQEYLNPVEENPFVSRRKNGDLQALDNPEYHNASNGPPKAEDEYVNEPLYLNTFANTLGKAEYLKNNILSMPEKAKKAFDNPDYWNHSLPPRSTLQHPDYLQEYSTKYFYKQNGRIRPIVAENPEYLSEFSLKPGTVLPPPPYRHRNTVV
Focal adhesion kinase 1 (Homo sapiens), sequence (Q05397 2-1052 limits assumed): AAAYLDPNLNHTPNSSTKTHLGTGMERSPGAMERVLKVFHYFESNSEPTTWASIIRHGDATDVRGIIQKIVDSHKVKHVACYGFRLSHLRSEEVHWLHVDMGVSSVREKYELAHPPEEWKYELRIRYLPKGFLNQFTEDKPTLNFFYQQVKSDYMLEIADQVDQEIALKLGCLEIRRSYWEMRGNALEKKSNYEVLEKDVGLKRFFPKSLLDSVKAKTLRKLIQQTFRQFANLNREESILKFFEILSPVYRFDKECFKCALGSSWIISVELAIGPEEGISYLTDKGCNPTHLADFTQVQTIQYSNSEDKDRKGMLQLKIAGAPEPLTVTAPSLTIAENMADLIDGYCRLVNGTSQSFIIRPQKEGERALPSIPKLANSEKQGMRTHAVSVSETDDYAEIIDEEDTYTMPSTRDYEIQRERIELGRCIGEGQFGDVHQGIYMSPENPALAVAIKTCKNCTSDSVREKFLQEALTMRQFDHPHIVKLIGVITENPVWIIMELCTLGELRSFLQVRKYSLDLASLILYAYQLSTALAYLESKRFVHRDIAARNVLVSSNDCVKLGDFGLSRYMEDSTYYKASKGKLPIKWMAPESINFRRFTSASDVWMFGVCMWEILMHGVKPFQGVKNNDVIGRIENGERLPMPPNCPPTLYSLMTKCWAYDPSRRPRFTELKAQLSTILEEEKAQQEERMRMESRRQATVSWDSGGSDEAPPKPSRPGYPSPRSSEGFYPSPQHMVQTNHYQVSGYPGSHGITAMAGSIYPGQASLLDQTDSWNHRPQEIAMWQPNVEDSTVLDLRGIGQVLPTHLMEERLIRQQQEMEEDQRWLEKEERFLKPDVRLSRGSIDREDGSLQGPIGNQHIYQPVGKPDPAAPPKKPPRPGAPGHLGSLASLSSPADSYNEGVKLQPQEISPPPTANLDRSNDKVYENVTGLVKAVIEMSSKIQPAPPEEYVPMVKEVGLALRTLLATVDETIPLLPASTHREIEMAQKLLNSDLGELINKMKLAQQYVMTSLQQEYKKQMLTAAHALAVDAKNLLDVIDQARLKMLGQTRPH

For the molecule `COc1ccc(CNC(=O)Nc2ncc([N+](=O)[O-])s2)cc1`, the residual activity in [1] is 80%; in [2], 105%; in test [3], 117%; in test [4] it was 117% (inactive); in [5] it was 105%; in test [6], 78%. The residual activity turned out to be 43% in test [7] and 33% in test [8].
For `O=C(c1cc2cc(O)ccc2[nH]1)c1cc2cc(O)ccc2[nH]1`, the residual activity was determined as 28% in test [1]; 24% in test [3]; 126% in test [5]; 72% in [9]; 13% in test [6]; 73% in [7]. The residual activity was determined as 63% in test [8] and 112% in test [10].
As for `O=C1Cc2c([nH]c3ccc(Br)cc23)-c2ccccc2N1`, the residual activity in [1] is 76%; in test [2], 121%; in test [3] it was 120%; in test [9] it was 89%; in test [6], 71%; in test [10], 82%.
For the molecule `O=C(Nc1nc2ccccc2n1CCN1CCOCC1)c1cccc([N+](=O)[O-])c1`, the residual activity in [1] is 103%; in test [2], 113%; in test [3], 110%; in [4] it was 110% (inactive); in test [6] it was 109%; in test [10] it was 131%.
On to `O=C(CCCc1ccc(-c2ccccc2F)cc1)Nc1ccc(O)cc1`, for which the residual activity in test [1] is 98%; in [2], 107%; in [3], 112%; in test [4] it was 109% (inactive); in [5], 97%; in test [9] it was 93%. For the same molecule, the residual activity was determined as 111% in [7], 127% in test [8] and 105% in [10].
`O=C(NC(NC(=S)Nc1ccc(F)c([N+](=O)[O-])c1)C(Cl)(Cl)Cl)C(c1ccccc1)c1ccccc1` (stereo unspecified): the residual activity in test [1] was 84%; in [4], 104% (inactive); in test [5] it was 84%.
Turning to `NC(=O)c1ccc(-c2nc(-c3ccc4c(c3)OCCO4)c(-c3ccccn3)[nH]2)cc1`, the residual activity in test [1] was 85%; in [2], 96%; in [3] it was 24%; in test [4], 117% (inactive); in test [5] it was 98%; in [9] it was 85%. The values for the residual activity in [6], in test [7] and in test [8] were 41%, 89% and 59%, respectively.
For the molecule `O=C(O)/C=C/c1cc(Br)c(Br)c(Br)c1Br`, the residual activity was 89% in test [1]; 105% in [9]; 90% in [6]; 59% in test [7]; 45% in [8]; 98% in [10].
`COc1ccc2c(c1)c(C1=C(c3c[nH]c4ccccc34)C(=O)NC1=O)cn2CCCN(C)C`: the residual activity was 53% in [1]; 109% in test [2]; 111% (inactive) in test [4]; 124% in test [5]; 75% in [7]; 53% in [8].
As for `COc1cc2nccc(Oc3ccc(NC(=S)NC(=O)c4ccccc4C)cc3)c2cc1OC`, the residual activity in test [1] came out at 70%; in [5], 129%; in test [7], 85%; in test [8], 67%.
`O=c1cc(N2CCNCC2)oc2c(-c3ccccc3)cccc12`: the residual activity came to 105% in test [1]; 103% in test [2]; 97% in test [9]; 95% in test [7]; 73% in test [8]; 105% in [10].
Regarding `CC(C)(C)n1nc(Cc2cccc3ccccc23)c2c(N)ncnc21`, the residual activity in test [1] is 0%; in [2], 3%; in test [3], -1%; in test [4], 112% (inactive); in test [5] it was 12%; in [9] it was 3%. Moreover, the residual activity in test [6] was -3%; in test [7], 51%; in test [8], 8%; in test [10] it was 122%.

By residual activity is commonly meant the signal under treatment as a percentage of the control signal.

The values above are taken from ChEMBL document CHEMBL2218924, “A broad activity screen in support of a chemogenomic map for kinase signalling research and drug discovery” (Biochem J, 2013).
